# Screen size: about 320,000 compounds; about 2,100 (0.66%) were called active. Another 53% or so got no clear call; they are omitted. Calls come from the whole dose curve; as a rule, active = well fitted inhibition curve with a large enough effect in the signal ratio, with a control signal flat (not every such curve was filed as active); inconclusive = small, poorly fitted or top-dose-only effect, or effect the other way, or a change in a side signal; inactive = flat fitted curve, though single readings scatter; the % refers to the signal ratio. For the sample, actives were picked, then their nearest neighbours and some compounds at random.
# Assay: qHTS Assay for Lipid Storage Modulators in Drosophila S3 Cells;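 for cell number change: cells counted by Cell Tracker Red CMTPX staining in the red channel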; for lipid storage change, negative = inhibition: % is set by controls: 0 for no effect and ±100 for the full control effect
# Details: BODIPY lipid droplet fluorescence, 18-24 h, cells fed with added oleic acid; cell number change: measured here: cell count max response; series mostly up to 46.1 µM; lipid storage change, negative = inhibition: at the top concentration
# Outline: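 Drosophila S3 cells loaded with oleic acid (400 uM, as added) and compounds at several concentrations; lipid droplets imaged by 488-nm laser-scanning cytometry, 500–530 nm intensity and object ratio to cell channel. Percent activity normalized to 20 uM Triacsin C.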
# Potency is the fitted concentration of half-maximal effect.
Structure (SMILES),"lipid storage change, negative = inhibition",cell number change,outcome,Potency
Cc1ccc(N2CCN(S(=O)(=O)c3ccc4c(c3)n(C)c(=O)c(=O)n4C)CC2C)cc1 (configuration not stated),-1.8% (inactive),9.1%,,
O=C(N/N=C/c1cccc([N+](=O)[O-])c1)c1ccc(Br)cc1,-16.9% (inactive),0.144%,,
O=C(CSc1nc2ccccc2o1)N1N=C(c2cccs2)CC1c1ccc(F)cc1 (configuration not stated),,-17.4%,inactive,
COc1nn(CC(=O)N2N=C(C)CC2(O)C(F)F)cc1[N+](=O)[O-] (configuration not stated),-2.88% (inactive),5.87%,,
COc1ccc(OC)c(S(=O)(=O)N2CCN(c3ccccn3)CC2)c1,-23.4% (inactive),-24%,,
CCC1(CC)Cc2ccccc2C(C2=C(O)CC(C)(C)CC2=O)=N1,,0.769%,inactive,
O=C(NNC(=O)c1csc(-c2cccnc2)n1)c1ccccc1,,5.13%,inactive,
CCc1nnc(NC(=O)Cc2ccc(OC)c(OC)c2)s1,-9.59% (inactive),9.15%,,
Cc1ccccc1S(=O)(=O)Cc1ccc(C(=O)NC2CCC(C)CC2)o1 (configuration not stated),,-18.5%,,18.4 µM (active)
Cc1ccccc1NC(=O)c1cccc(C(=O)Nc2ccccc2C)n1,,-25.7%,,8.2 µM (active)
COc1ccc(C(=O)N2CCN(S(=O)(=O)c3ccc(C)cc3)CC2)cc1S(=O)(=O)N1CCOCC1,-18.5% (inactive),3.33%,,
O=C(COC(=O)Cc1ccc(Br)cc1)NC1CCCCCC1,-20.9% (inactive),-16.9%,,
COc1ccc(/C=N/N=C2/NC(=O)CC(C(=O)O)S2)cc1 (configuration not stated),-10.8% (inactive),,,
CCOC(=O)C1CCCN(C(=O)c2ccc3nc(-c4cccc(OC)c4)oc3c2)C1 (configuration not stated),-19.1% (inactive),6.9%,,
CCOC(=O)c1[nH]c(C)c(C(=O)OCCN2C(=O)c3ccccc3C2=O)c1C,7.23% (inactive),-20.4%,,
COCCCn1c(C(=O)N2CCOCC2)cc2c(=O)n3ccccc3nc21,-8.57% (inactive),17.7%,,
COc1ccc(S(=O)(=O)N2CCCCC2)cc1NC(=O)CSc1nccn1C,,-6.22%,inactive,
CCN(CC)S(=O)(=O)c1ccc(N2CCCC2)c(NS(=O)(=O)c2ccc(OC)cc2)c1,1.12% (inactive),10.1%,,
Cc1c2ccccc2nc2c(F)c(N(C)C)c(F)c(F)c12,-15.5% (inactive),-4.76%,,
Cc1ccc(/C=C2/SC(=S)N(CCC(=O)N3CCN(C)CC3)C2=O)cc1,-5.28% (inactive),1.31%,,
CCOC(=O)c1cccc(N2C(N)=NC(N)=NC2(C)C)c1,1.48% (inactive),6.64%,,

Structure (SMILES),"lipid storage change, negative = inhibition",cell number change,outcome,Potency
Cc1csc(NC(=O)c2cnc3ccccc3n2)n1,,,,1.64 µM (active)
COc1ccc(C(C)=O)cc1COC(=O)c1cc(C)oc1C,16.1% (inactive),-12.2%,,
COc1ccc(CNC(=O)CCn2c(=O)c3cccn3c3ccc(F)cc32)cc1,,-3.83%,,5.8 µM (active)
CNC(=O)c1ccc(OC2CSC2)cc1,,-3.88%,,16.4 µM (active)
CC1(C)Cc2c(cnn2-c2ccccc2)C(NC(=O)C2(C(N)=O)CC2)C1 (configuration not stated),-9.11% (inactive),8.69%,,
COC(=O)c1ccc2c(=O)n(CCCCCC(=O)NC(C)C)c(=O)[nH]c2c1,20.1% (inactive),,,
CCOC(=O)N1CCN(S(=O)(=O)N2CCCC(C(=O)NCCc3ccc(OC)c(OC)c3)C2)CC1 (configuration not stated),,-20.2%,inactive,
O=C1CCCC(O)=C1N=Nc1c(Cl)cc(Cl)cc1Cl,17.9% (inactive),2.67%,,
Cc1ccc(NC(=O)CNc2cccc(S(=O)(=O)N3CCCCC3)c2)cc1F,,,,1.46 µM (active)
CC1(C)CC(NC(=S)Nc2ccc([N+](=O)[O-])cc2)CC(C)(C)N1,-0.0033% (inactive),15.8%,,
Cc1ccc(NC(=S)N2CCC(C(N)=O)(N3CCCCC3)CC2)c(C)c1,-4.88% (inactive),-4.08%,,
COc1ccc(C(=O)N/C(=C\c2cn(C)c3ccccc23)C(=O)N2CCOCC2)cc1OC,,9.92%,,23.1 µM (active)
O=C(NCc1csc(-c2cccs2)n1)Nc1ccc(C(F)(F)F)cc1,-3.23% (inactive),-0.569%,,
Cc1ccc(S(=O)(=O)N/N=c2\oc3ccccc3cc2C(=O)Nc2cccc(C)c2)cc1,,-24.3%,inactive,
CCC(C)[C@H](NC(=O)NCCCN1CCOCC1)C(=O)OC (some centres not stated),-7.03% (inactive),4.55%,,
Cc1cccc(NCc2ccc(Br)cc2)n1,6.89% (inactive),-13.5%,,
Cc1noc(C)c1CSc1nnc(-c2ccccc2)o1,13.2% (inactive),4.76%,,
CCCNC(=O)C1CCC(CNS(=O)(=O)c2cccc3nsnc23)CC1 (configuration not stated),,,inactive,
CCc1ncc(CN2CCCC(C(=O)Nc3cccc(-c4cccc(C)c4)c3)C2)cn1 (configuration not stated),11.6% (inactive),8.11%,,
COc1cccc2cc(C(=O)Oc3ccccc3)c(=O)oc12,-22.4% (inactive),-11.3%,,
N=c1c(S(=O)(=O)c2ccc(Br)cc2)cc2c(=O)n3ccccc3nc2n1C1CCCCC1,,2.36%,inactive,

Structure (SMILES),"lipid storage change, negative = inhibition",cell number change,outcome,Potency
COc1ccccc1NC(=O)CC1C(=O)Nc2ccccc2N1C(=O)c1ccccc1 (configuration not stated),-3.67% (inactive),5.14%,,
CC(C)c1ccc(NC(=O)C(c2ccccc2)N2CCN(C(=O)c3ccco3)CC2)cc1 (configuration not stated),,-35.1%,,20.6 µM (active)
Cc1ccc(/C=N/NC(=O)c2ccco2)s1,,-9.87%,inactive,
O=C(Cc1ccccc1)NCC(=O)N/N=C/c1ccc([N+](=O)[O-])s1,,17.1%,,16.4 µM (active)
CCC(NC(=O)Nc1nnc(C(F)(F)F)s1)(C(F)(F)F)C(F)(F)F,,-12.6%,,16.4 µM (active)
CC(C(=O)N1CCc2ccccc21)N1CCN(c2ccccn2)CC1 (configuration not stated),,18%,,23.1 µM (active)
Oc1ccc(C[C@@H]2CNCCN2CCc2cccc3ccccc23)cc1,9.05% (inactive),-30.1%,,
CCC1=NN2C(=N)/C(=C/c3ccc(OS(=O)(=O)c4ccc(C)cc4)c(OC)c3)C(=O)N=C2S1,3.12% (inactive),5%,,
CN1CCN(NC(=O)Nc2cc(Cl)cc(Cl)c2)CC1,,,,4.61 µM (active)
CN(C)C(=O)c1cc(C(=O)c2c(F)cccc2F)c[nH]1,-0.223% (inactive),-8.76%,,
Cc1ccccc1CSc1nnc(NC(=O)Cc2cccs2)s1,18.3% (inactive),0.934%,,
Cc1cc(S(=O)(=O)NCC(C)C)ccc1OCC(=O)NCc1ccco1,5.71% (inactive),21.6%,,
N#Cc1ccccc1S(=O)(=O)N1CCN(S(=O)(=O)c2ccc(Br)c(C(=O)O)c2)CC1,-3.74% (inactive),,,
COc1ccc(NC(=O)c2nc(SC)ncc2Cl)cc1,20% (inactive),,,
COCCCn1c(=NC(C)=O)c(C#N)cc2c(=O)n3cccc(C)c3nc21,10.7% (inactive),0.683%,,
O=C1CC(NS(=O)(=O)c2cc(F)ccc2F)CN1c1ccc2c(c1)OCCO2 (configuration not stated),,,inactive,
COc1ccc(NS(=O)(=O)c2ccc3c(c2)oc(=O)n3C)cc1Cl,4.42% (inactive),10.6%,,
COC(C(=O)Nc1ccnn1C1CCN(Cc2nccs2)CC1)c1ccccc1 (configuration not stated),,-27.2%,,18.4 µM (active)
CC(C)(C)NC(=O)NC(=O)CN1CCCc2ccccc21,-1.35% (inactive),-16.4%,,
O=C1Nc2cc(C(=O)NCCCN3CCCC3)ccc2S/C1=C\c1ccccc1,,-4.94%,inactive,
CC(=O)Nc1ccc(S(=O)(=O)NCCC(=O)OCc2nc(N)nc(Nc3ccccc3C)n2)cc1,9.3% (inactive),3.4%,,
